Assay results published in PubChem BioAssay (NCATS).
Where “and” joins values, the source holds several entries; their conditions need not be identical. Identical values can stand only once. Results filed as inconclusive are left out. Calls of active or inactive are those of the source. The call rests on the fitted dose curve; in most records, active means well fitted curve in the direction sought with a large enough effect; inconclusive means small, poorly fitted or top-dose-only effect, or another doubt; inactive means no such curve, though single readings can be large; an effect the other way counts as inactive or inconclusive.

Columns and labels:
[1] = target: Calcium and integrin-binding protein 1 (Homo sapiens) (UniProt Q99828); test: Primary qHTS for Identification of Calcium Integrin Binding Protein 1 (CIB1) Competitor (AID 1508620);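 further: GST tagged CIB1 binding a fluorescein labelled alphaIIb integrin peptide tracer; top concentration of the series differs between compounds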
How it was run: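 CIB1-GST (1 uM final) and compound incubated 15 min at room temperature before adding FITC-alphaIIb peptide tracer (100 nM final). Competition for binding read by fluorescence polarization (ex 480, em 540) after another 15 min at room temperature.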

[2] = Primary qHTS for inhibitors of nuclear receptor binding SET domain protein 2 (NSD2) in an isogenic RCH-ACV NSD2 p.E1099K mutant (9B) (AID 1645876); further: nearly all actives have a fitted effect of over 70% in size; further: potency means the concentration at half of the fitted maximal effect
[3] = Primary qHTS for inhibitors of nuclear receptor binding SET domain protein 2 (NSD2) in an RCH-ACV wild type WT cells (2C) (AID 1645877); further: nearly all actives have a fitted effect of over 70% in size; further: potency means the concentration at half of the fitted maximal effect
[4] = target: Glutathione peroxidase 1 (Homo sapiens) (UniProt P07203); test: Primary qHTS Assay for Inhibitors of Recombinant Selenoprotein Glutathione Peroxidase 1 (GPX1) (AID 1845191); further: nearly all actives have a fitted effect of over 65% in size; further: potency means the concentration at half of the fitted maximal effect
How it was run: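 10 nM GPX1 + cpd, 30 min RT; start w/ 1 mM GSH, 0.5 mM cumene hydroperoxide, 0.5 mM NADPH, 100 nM GR, 0.01% BSA; buffer 50 mM Tris-HCl pH 7.5, 2 mM EDTA, 150 mM NaCl; Fl 340/450, 0 & 15 min.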

[5] = target: Phospholipid hydroperoxide glutathione peroxidase GPX4 (Homo sapiens) (UniProt P36969); test: Primary qHTS Assay for Inhibitors of Recombinant Selenoprotein Glutathione Peroxidase 4 (GPX4) (AID 1845192); conditions: outcome: dose series up to 50 µM unless noted; further: nearly all actives have a fitted effect of over 65% in size; further: potency means the concentration at half of the fitted maximal effect
How it was run: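 NADPH consumption, followed by fluorescence at 340/450 nm between 0 and 15 min, reports GPX4 activity via coupled glutathione reductase (100 nM). Enzyme 200 nM was pre-exposed to compound 30 min; 0.5 mM cumene hydroperoxide and 1 mM GSH served as substrates.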

[6] = target: Luciferin 4-monooxygenase (Photinus pyralis) (UniProt P08659); test: Primary firefly luciferase (FLuc) qHTS assay for identification of artifact compounds. (AID 1845220); further: nearly all actives have a fitted effect of over 60% in size
How it was run: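 Cell-free, 1536-well qHTS. Buffer pH 7.6 with 0.01% Tween-20 and 0.05% BSA; 10 uM D-luciferin, 10 uM ATP; 10 nM P. pyralis luciferase; luminescence after 5 min.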

[7] = Primary fluorescence-based thiol-reactive (MSTI) qHTS assay for identification of artifact compounds. (AID 1845221); further: nearly all actives have a fitted effect of over 65% in size; further: potency means the concentration at half of the fitted maximal effect
How it was run: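 Compounds were incubated 1 h at room temperature in the dark with the MSTI probe (4 uM) in PBS pH 7.4, 2% DMSO. Signals were normalized between Acetyl-MSTI and MSTI.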

[8] = tested on: Nanoluciferase (engineered Oplophorus gracilirostris luciferase); test: Primary Nanoluciferase (NLuc) qHTS assay for identification of artifact compounds. (AID 1845222)
How it was run: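 Compounds are pinned into diluted (1:55) conditioned medium of NLuc-expressing S16 cells and held 15 min at room temperature protected from light. Nano-Glo substrate follows, and luminescence is read 5 min later.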

C33A = test: Primary qHTS to identify gynecologic anti-cancer compounds using libraries of approved drugs and bioactive compounds (AID 1345084); conditions: Gynecologic cancer cell panel viability, ATPlite luminescence, 48 h; series mostly up to 57.5 µM; further: nearly all actives have a fitted effect of over 55% in size; further: potency means the concentration at half of the fitted maximal effect
How it was run: (§1)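 Luminescence from the ATPlite ATP-monitoring reagent indicates viable cell number; lower signal means cytotoxicity. Cells received compound 16 h after seeding and were exposed for 48 h across five concentrations.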

CASKI = test: as above; conditions: Gynecologic cancer cell panel viability, ATPlite luminescence, 48 h; series mostly up to 57.5 µM
How it was run: as §1

Es-2 = test: as above; conditions: Gynecologic cancer cell panel viability, ATPlite luminescence, 48 h; series mostly up to 57.5 µM
How it was run: as §1

HeLa = test: as above; conditions: Gynecologic cancer cell panel viability, ATPlite luminescence, 48 h; series mostly up to 57.5 µM
How it was run: as §1

Hek293T = test: as above; conditions: Gynecologic cancer cell panel viability, ATPlite luminescence, 48 h, control line for the selectivity index; series mostly up to 57.5 µM
How it was run: as §1

OV90 = test: as above; conditions: Gynecologic cancer cell panel viability, ATPlite luminescence, 48 h; series mostly up to 57.5 µM
How it was run: as §1

Tov-21-G = test: as above; conditions: Gynecologic cancer cell panel viability, ATPlite luminescence, 48 h; series mostly up to 57.5 µM
How it was run: as §1

Tov112D = test: as above; conditions: Gynecologic cancer cell panel viability, ATPlite luminescence, 48 h; series mostly up to 57.5 µM
How it was run: as §1

[9] = tested on: Zika virus NS2B-NS3 protease (linked construct); test: Primary screen NINDS Rhodamine qHTS for Zika virus inhibitors (AID 1347160); further: nearly all actives have a fitted effect of over 55% in size
How it was run: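 In 10 mM Tris-HCl pH 8.0 containing 0.01% Tween 20, linked NS2B-NS3 protease (25 nM final) is exposed to test compounds for 15 min. Cleavage of 1.5 microM Rhodamine110 substrate is tracked by fluorescence over 15 min.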

JEG-3 = test: Primary qHTS to identify gynecologic anti-cancer compounds using libraries of approved drugs and bioactive compounds (AID 1345084); conditions: Gynecologic cancer cell panel viability, ATPlite luminescence, 48 h; series mostly up to 57.5 µM; further: nearly all actives have a fitted effect of over 55% in size; further: potency means the concentration at half of the fitted maximal effect
How it was run: as §1

[10] = Primary redox qHTS assay for identification of artifact compounds. (AID 1845223)
How it was run: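 Amplex Red (25 uM) and HRP (250 mU/mL) in HBSS, with compounds for 15 min, then 250 uM DTT for 30 min, room temperature, dark. Fluorescence 525/598 nm read; normalized to DMSO and 10 uM DA3003; Hill fit.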

CAOV3 = test: Primary qHTS to identify gynecologic anti-cancer compounds using libraries of approved drugs and bioactive compounds (AID 1345084); conditions: Gynecologic cancer cell panel viability, ATPlite luminescence, 48 h; series mostly up to 57.5 µM; further: nearly all actives have a fitted effect of over 55% in size; further: potency means the concentration at half of the fitted maximal effect
How it was run: as §1

Measured: Potency

Sequence of Phospholipid hydroperoxide glutathione peroxidase GPX4 (Homo sapiens) (P36969 whole entry, looked up): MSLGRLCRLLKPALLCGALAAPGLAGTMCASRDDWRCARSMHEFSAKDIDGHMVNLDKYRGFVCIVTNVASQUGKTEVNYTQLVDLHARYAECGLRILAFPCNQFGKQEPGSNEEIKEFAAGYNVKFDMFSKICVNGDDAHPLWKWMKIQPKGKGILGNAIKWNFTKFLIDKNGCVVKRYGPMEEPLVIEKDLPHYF
Sequence of Calcium and integrin-binding protein 1 (Homo sapiens) (Q99828 whole entry, looked up): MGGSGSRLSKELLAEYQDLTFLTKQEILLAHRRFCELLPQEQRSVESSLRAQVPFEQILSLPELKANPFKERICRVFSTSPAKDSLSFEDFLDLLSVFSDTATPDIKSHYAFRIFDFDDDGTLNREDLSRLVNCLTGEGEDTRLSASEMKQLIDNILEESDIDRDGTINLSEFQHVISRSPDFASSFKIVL
Sequence of Glutathione peroxidase 1 (Homo sapiens) (P07203 whole entry, looked up): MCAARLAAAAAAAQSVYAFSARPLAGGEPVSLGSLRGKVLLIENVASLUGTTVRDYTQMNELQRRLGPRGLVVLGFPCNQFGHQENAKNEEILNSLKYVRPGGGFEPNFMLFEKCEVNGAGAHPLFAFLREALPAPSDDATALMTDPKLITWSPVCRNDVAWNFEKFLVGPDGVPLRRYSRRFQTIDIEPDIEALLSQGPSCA

CC(C)(C)c1ccc(CNC(=S)NCc2ccc(NS(C)(=O)=O)c(F)c2)cc1
active: [2] 20.5 µM | [3] 12.9 µM | [4] 14.3 µM
not listed: [9] | JEG-3 | [10] | CAOV3
inactive: all other assays above

Cc1ccc(CCCO)c(NCc2ccc3nc(NCCCN4CCOCC4)n(Cc4nc(C)ccc4O)c3c2)c1
active: [2] 12.9 µM
not listed: [3] | [5] | [7] | OV90 | [10] | CAOV3
inactive: all other assays above

COc1cc(N2CCOCC2)ccc1Nc1ncc(F)c(Nc2ccccc2NS(C)(=O)=O)n1
inactive: [9] | [1] | [4] | [5] | [6] | [8] | [10] | Es-2
active: [2] 8.17 µM | [3] 8.17 µM | [7] 2.38 µM

C[C@@H](O[C@H]1OCCN(Cc2n[nH]nc2CN(C)C)[C@H]1c1ccc(F)cc1)c1cc(C(F)(F)F)cc(C(F)(F)F)c1
active: [2] 16.3 µM | [3] 14.5 µM
not listed: [5]
inactive: all other assays above

COCCNCc1ccc(-c2cc3nccc(Oc4ccc(NC(=S)NC(=O)Cc5ccc(F)cc5)cc4F)c3s2)nc1
active: [2] 2.9 µM | [3] 3.25 µM and 2.35 µM
inactive: [1] | [4] | [5] | [6] | [7] | [8] | [10] | CASKI | JEG-3 | Tov-21-G

Fc1ccccc1CNCc1ccc(-c2ccnc3[nH]ccc23)cc1
active: [2] 16.3 µM | [3] 11.5 µM | [4] 25.5 µM | [5] 16.1 µM
inactive: all other assays above

Cc1nc2ccc(C(=O)N3CCC4(CC3)CC(=O)c3c(cnn3C(C)C)C4)cc2[nH]1
inactive: [1] | [4] | [5]

C=C(C)C(=O)O[C@H]1[C@H]2C(=C)C(=O)O[C@@H]2C[C@@H](C)/C=C\C(=O)[C@](C)(O)[C@@H]1OC(C)=O
active: C33A 11.2 µM | CAOV3 8.91 µM | Es-2 11.2 µM | JEG-3 10 µM | Tov-21-G 7.94 µM
inactive: [1] | [3] | [4] | [5] | [6] | [8] | [10]

Cc1cc2nc(NCCCO)n(CC(=O)c3cc(C(C)(C)C)c(O)c(C(C)(C)C)c3)c2cc1C
active: [2] 8.17 µM
not listed: [3] | [7] | C33A | [9]
inactive: all other assays above

CC1OC2O[C@H]3[C@@H](OCC(O)[C@H]3O)OC(=O)C34CCC(C)(C)CC3C3=CCC5C6(C)CC(O)C(OC7OC(CO)C(O)C(O)C7O[C@@H]7OC[C@H](OC(=O)CC(C)(O)CC(=O)OC1C(OC1OCC(O)C(O)C1O)C2O)[C@@H](O)[C@H]7O)C(C)(CO)C6CCC5(C)C3(C)CC4 (some centres undefined)
active: [2] 8.93 µM | [3] 4.47 µM
not listed: [5] | C33A | Es-2 | OV90 | Tov-21-G | Tov112D | JEG-3
inactive: all other assays above

CN[C@@H]1[C@@H](O)[C@@H](O[C@@H]2[C@@H](O)[C@H](O[C@H]3O[C@@H]([C@@H](C)NC)CC[C@H]3N)[C@@H](N)C[C@H]2N)OC[C@]1(C)O
not listed: [1] | [4] | [7]
inactive: all other assays above

CC1(CO)CCCC2(C)C1C(OC(=O)c1ccccc1)C=C1C(=O)OCC12O (centres undefined)
active: [2] 2.84 µM | [3] 1.79 µM | Tov-21-G 11.2 µM
not listed: [1] | [7] | C33A | Es-2 | Hek293T | OV90 | CAOV3
inactive: all other assays above

CS(=O)(=O)c1ccc(-c2cn3ccccc3n2)cc1
active: C33A 10 µM | CAOV3 10 µM | CASKI 6.31 µM | HeLa 12.6 µM | Hek293T 17.8 µM | JEG-3 7.08 µM | OV90 7.94 µM | Tov-21-G 8.91 µM | Tov112D 7.94 µM

CC1CCCC(SCC(O)C(=O)O)CC(=O)c2c(O)cc(O)cc2CC(=O)O1 (centres undefined)
inactive: [1] | [4] | [6] | [8] | [10] | CAOV3 | HeLa | JEG-3 | OV90 | Tov-21-G
active: [2] 6.32 µM | [3] 3.55 µM

CNCCN(C)Cc1cn[nH]c1-c1ccc(OC2CC(OCCC3CCOCC3)C2)cc1 (centres undefined)
inactive: [1] | [4] | [5]

COc1cc(N2CCN(C(C)=O)CC2)ccc1Nc1ncc(Cl)c(Nc2ccc(N3CCN(C(C)=O)CC3)cc2OC)n1
active: [2] 8.17 µM and 16.6 µM
inactive: [9] | [1] | [4] | [5] | [6] | [8] | [10] | C33A | Es-2 | JEG-3

CO[C@@H]1[C@@H](O[C@H]2O[C@@H](C)[C@H](O[C@@H]3C[C@](C)(O)[C@H](O)[C@@H](C)O3)[C@@H](N(C)C)[C@@H]2O)[C@@H](CC=O)C[C@@H](C)[C@@H](O[C@H]2CC[C@H](N(C)C)[C@H](C)O2)/C=C/C=C/C[C@@H](C)OC(=O)C[C@H]1O
not listed: [3] | [10]
inactive: all other assays above
